# Measurements: PubChem BioAssay (NCI)
# About 83,000 compounds went through this panel and 20% of them were active in at least one assay; those are over-represented in the sample as a whole.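 Each cell line was grown in a 96-well plate and treated with one concentration of compound for 48 hours. Values below 10 were considered active.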 Calls of active or inactive are those of the source.
# Tested on: LOX IMVI melanoma
# Assay: NCI-60 one-dose screen, 48 h (100 = growth as untreated, 0 = no growth, -100 = all killed)
# Details: 10 µM
# Method: Growth inhibition of the LOX IMVI human tumor cell line is measured as a screen for anti-cancer activity. Cells are grown in 96 well plates and exposed to the test compound for 48 hours. Compounds are tested at a single concentration, which is 10^-5 M for most compounds. The reported endpoint is percent growth (GI% or GIPRCNT), where numbers from 0 - 100% represent growth inhibition, and numbers from -100% - 0 represent cell death. For example, a value of 40 represents 60% growth inhibition. A value of 0 means no net growth occurred over the course of the experiment. A value of -40 indicates 40% of cells at the beginning of the experiment died by the end of the experiment. A value of -100 means all cells are dead at the end of the experiment.
# NCI-60 Human Tumor Cell Lines Screen was performed using the standard one-dose NCI protocol, which is described in more detail at https://dtp.cancer.gov/discovery_development/nci-60/default.htm.
# Compounds with GIPRCNT values below 10 were considered active. Activity score was based on GIPRCNT using the following formula: […]
# Score is 0 for GIPRCNT values of 100 or above, 50 for GIPRCNT values of 0, and 100 for GIPRCNT values of -100.
row,Structure (SMILES),growth
1,CC12CC[C@@H]3[C@]4(C)COC(c5cn[nH]c5-c5cccc(Cl)c5)O[C@@H]4CC[C@@]3(C)[C@@H]1CC(C1=CCOC1=O)O2 (stereo not given in full),40.3% (inactive)
2,O=C(Cn1c(/C=C/c2ccccc2)nc2ccccc2c1=O)Nc1ccc(Cl)cc1,25.4% (inactive)
3,C#CCOc1ccc(/C=N/Nc2nc(-c3cc4cc(Br)ccc4oc3=O)cs2)cc1OC,49.5% (inactive)
4,C=CC(=O)Nc1ccc(C)c(Oc2ccc(Cl)cc2)c1,27.8% (inactive)
5,CCCSc1nc(NCCc2c[nH]c3ccccc23)c(C#N)c(-c2ccc(F)cc2)n1,21.1% (inactive)
6,COc1ccc(-c2ccc(SCC(=O)NCCc3ccc(S(N)(=O)=O)cc3)nn2)cc1,89.1% (inactive)
7,O=c1onc(-c2cc3ccccc3nc2Cl)n1-c1cccc2ccccc12,42% (inactive)
8,CC(=O)OC[C@@]1(C)C2CC[C@]3(C)C(CC=C4C5CC(C)(C)CC[C@]5(C(=O)Nc5ccc(C)cc5)CC[C@]43C)[C@@]2(C)C[C@@H](OC(C)=O)[C@@H]1OC(C)=O (stereo not given in full),12.5% (inactive)
9,CC1(C)CC[C@]2(C(=O)O)CC[C@]3(C)C(=CCC4[C@@]5(C)C[C@@H](O)[C@@H]6OC(c7ccccc7F)OC[C@@]6(C)C5CC[C@]43C)C2C1 (stereo not given in full),-1.57% (active)
10,CC(C)Sc1nc(NCCc2c[nH]c3ccccc23)c(C#N)c(-c2ccc(F)cc2)n1,-17.3% (active)
11,CCCCCCCS(=O)(=O)N1CCCC(C(=O)Nc2nc3ccc(NC(=O)c4ccc(F)c(OC)c4F)cc3s2)C1 (stereo not given),34% (inactive)
12,NS(=O)(=O)c1ccc(-n2cc(-c3cccc(NC(=O)c4ccc(Cl)c(C(F)(F)F)c4)c3)nn2)cc1,-33.3% (active)
13,Cc1ccc(C(=O)CSc2nc3ccc(F)cc3c(=O)n2-c2ccc(Cl)cc2)cc1,60.7% (inactive)
14,C#C[C@]1(O)CC[C@H]2[C@@H]3CC=C4c5sc(-c6ccc(O)c(O)c6)nc5CC[C@]4(C)[C@H]3CC[C@@]21C,-92.9% (active)
15,CN(C)c1nc(NCCNS(=O)(=O)c2ccc(C3=Nc4c(N)nc(N)nc4NC(c4ccc(C(F)(F)F)cc4)C3)cc2)nc(Nc2ccc(F)cc2)n1 (stereo not given),-78.2% (active)
16,Cc1ccc(C(=O)NN2C(=O)/C(=C/C=C/c3ccc([N+](=O)[O-])o3)SC2=S)cc1,-90.9% (active)
17,COc1ccc2oc(=O)c(C3(C)NC(=O)c4c(/C=C/C(=O)OC(C)(C)C)cccc4N3)cc2c1 (stereo not given),49.1% (inactive)
18,O=c1[nH]c2ccc(Cl)cc2cc1CSc1nccc(-c2ccc(Cl)cc2)n1,57.5% (inactive)
19,CN(C)c1ccnc(CNCCSC2(c3ccccc3)c3ccccc3C=Cc3ccccc32)c1,-96.2% (active)
20,CCN(CC)c1ccnc(CNCCSC(c2ccccc2)(c2ccccc2)c2ccc(OC)cc2)c1,-99.2% (active)

row,Structure (SMILES),growth
1,CC(=O)/C=C/c1cccc2c1C(=O)NC(C)(c1cc3cc(Br)ccc3oc1=O)N2 (stereo not given),14.8% (inactive)
2,Cn1cc(-c2cc3nc(-c4cn(C)c5ncccc45)cc(N)n3n2)c2ccccc21,-56.8% (active)
3,COc1ccc2c(c1)C(=N/N=C(\C)c1ccc(OC)c(S(N)(=O)=O)c1)C(=O)N2,95% (inactive)
4,Cn1cc(-c2cc3nc(-c4cn(C)c5ncc(Br)cc45)cc(N)n3n2)c2ccccc21,-100% (active)
5,Cc1cccc(-c2nc(Nc3cccc(S(N)(=O)=O)c3)c3ccccc3n2)c1,7.14% (active)
6,Cc1ccc(C(=O)CSc2nc3ccc(C)cc3c(=O)n2-c2ccc(F)cc2)cc1,72.9% (inactive)
7,COc1ccc(C2=NN(c3ccccc3)C(c3ccc(OCc4ccccc4)c(OC)c3)C2)cc1OC (stereo not given),105% (inactive)
8,Cn1cc(NC(=O)c2cc(NC(=O)c3ccc(/C=C/c4ccccc4)cc3)cn2C)cc1C(=O)NCCCN1CCOCC1,-97.5% (active)
9,COc1ccc(CCC2c3c(cc4c(c3OC)OCO4)CCN2C)cc1 (stereo not given),-100% (active)
10,O=C(NNc1nc2cc(F)ccc2n2c(CN3CCCCC3)ccc12)c1cnccn1,-69.7% (active)
11,Cc1ccc([C@H]2C(C(=O)c3ccc(Cl)cc3)C3(N[C@@H]2c2ccccc2)C(=O)Nc2ccccc23)cc1 (stereo not given in full),25.5% (inactive)
12,COc1ccc(-c2nc3ccc(C(=O)NN4C(=O)c5ccc([N+](=O)[O-])cc5C4=O)cc3[nH]2)cc1,87.1% (inactive)
13,CCOC(=O)c1ccc(Nc2nc(NN)nc(-c3ccc(OC)cc3)c2C#N)cc1,114% (inactive)
14,Cc1ccccc1[C@H]1C(C(=O)c2ccc(Cl)cc2)C2(N[C@@H]1c1ccccc1)C(=O)Nc1ccccc12 (stereo not given in full),-100% (active)
15,CCCCCCCCOc1cccc(S(=O)(=O)Nc2ccc(C)cc2C(=O)O)c1,101% (inactive)
16,COc1ccc(/C=C/c2n(Cc3ccc4ccccc4c3)c3ccccc3[n+]2Cc2ccc3ccccc3c2)cc1,-80.4% (active)
17,Cc1ccccc1[C@H]1C(C(=O)c2ccc(Cl)cc2)C2(N[C@@H]1c1ccccc1)C(=O)Nc1ccc(Br)cc12 (stereo not given in full),-95.3% (active)
18,CC(=O)OC[C@@]1(C)C2CC[C@]3(C)C(CC=C4C5CC(C)(C)CC[C@]5(C(=O)Nc5cccc(C)c5)CC[C@]43C)[C@@]2(C)C[C@@H](OC(C)=O)[C@@H]1OC(C)=O (stereo not given in full),11.6% (inactive)
19,CN(C)c1ccnc(CNCCSC2(c3ccc(C(F)(F)F)cc3)c3ccccc3CCc3ccccc32)c1,-98.1% (active)
20,COc1ccc(-c2nc3cc(C)ccc3n2CC(=O)N=Nc2c(O)[nH]c3ccc(Br)cc23)cc1,-81.9% (active)
